In PubChem BioAssay AID2501 (Southern Research Specialized Biocontainment Screening …, 2010):
About 1,200 (55%) of roughly 2,200 compounds were called active. So high a share suggests a set chosen from earlier hits. Some of the results follow. A number with no mark means an inactive call. No cut-off is given here; in the data, nearly all actives have IC50 up to about 92 µM.

assay: counter assay for TAg ATPase ADP read-out – biochemical, ADP-Hunter, fluorescence, counter-screen (AID 2501); conditions: series mostly up to 100 µM; inhibition: at the top concentration;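 note: purified T antigen ATPase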;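 for inhibition: 0% = enzyme with vehicle and 100% = reference inhibitor wells; higher means more inhibition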

Compound	inhibition [%]	IC50
COc1cccc(/C=N/N2CCN(c3ccncc3S(=O)(=O)N3CCCCC3)CC2)c1	-6.08	–
CN(C)c1ccc(NC(=O)CSc2nc3c(c(=O)[nH]2)CCCC3)cc1	–	2.47 µM (active)
COc1ccc(N(CC(=O)NCCc2cccc(C)c2)S(=O)(=O)c2c(C)noc2C)cc1	-11.9	–
COc1cc(/C=N/n2cnnc2)ccc1OC(=O)c1ccncc1	–	5.68 µM (active)
O=C(Nc1ccc(Cl)c(Cl)c1)Oc1ccc(NC(=O)c2ccco2)cc1	–	23.2 µM (active)
CCn1c(/C=C/c2c(C)[nH]c3ccccc23)nc2ccccc2c1=O	-12.5	–
COc1ccc2nc3ccccc3nc2c1N	–	19.9 µM (active)
Cc1cc(/C=C2\SC(=S)NC2=O)c(C)n1-c1cccc(O)c1	6.67	–
Cc1cc(/C=C(\C#N)C(=O)NC2CCCCCC2)c(C)n1C	-11.6	–
Oc1ccc(-c2[nH]ncc2-c2cccc3cccnc23)c(O)c1	–	18.1 µM (active)
Nc1ccc(-n2nncc2-c2ccc(Cl)cc2)cc1	28.3	–
CC(=O)N1N=C(c2ccc(C)cc2)CC1c1ccco1 (stereo unspecified)	27.2	–
CC(C(=O)Nc1ccc(C(=O)O)c(O)c1)N1C(=O)/C(=C\c2ccco2)SC1=S (stereo unspecified)	21	–
Cc1ccc2oc(C(=O)Nc3nonc3C)c(C)c2c1	17.9	–
Cc1ccccc1OCC(=O)NCC(=O)OCC(=O)c1ccc([N+](=O)[O-])cc1	5.49	–
O=C(COc1ncnc2sccc12)N1CCN(c2ccccc2)CC1	1.41	–
CCOc1ccc(NCc2cccn2-c2nnc(N3CCC(C(=O)NCCCN4CCCCC4CC)CC3)s2)cc1 (stereo unspecified)	–	5.76 µM (active)
COC(=O)c1sc2nc(-c3ccco3)ccc2c1N	22.9	–
Cc1ccsc1C=Nc1ccc(O)cc1	–	5.76 µM (active)
O=C(Nc1cccc2c1CCCC2)c1ccccc1Cl	-13.3	–
Cc1cc2c(N)cccc2nn1	13.3	–
CC(=O)N1c2c(cc(Br)cc2S(=O)(=O)N2CCCCC2)CC1C (stereo unspecified)	17.1	–
O=C(CCN1C(=O)/C(=C\C=C\c2ccccc2)SC1=S)Nc1ccc(C(=O)O)cc1	-19.9	–
CCc1ccc2cccc3c2c1N=CN3C	–	8.65 µM (active)
Cc1cc(S(=O)(=O)Nc2c(C)nc3nc[nH]n3c2=O)ccc1F	-32.6	–
C=CCn1c(SCC(=O)NCC2CCCO2)nc2scc(-c3ccco3)c2c1=O (stereo unspecified)	2.43	–

Compound	inhibition [%]	IC50
O=[N+]([O-])c1cccc(NC(=S)NCc2ccncc2)c1	-17.7	–
O=C(CCC(=O)N1CCN(c2ccccc2F)CC1)N1CCN(c2ccccc2)CC1	-11.5	–
O=C1ON=C(c2ccccc2)/C1=C/c1ccc(OS(=O)(=O)c2ccccc2)cc1	21.3	–
O=c1cc(-c2ccc(O)c(O)c2)oc2cc(O)c(C3OC(CO)C(O)C(O)C3O)c(O)c12 (stereo unspecified)	–	5.59 µM (active)
COc1cc(/C=C/C(=O)c2ccc([N+](=O)[O-])o2)ccc1O	–	5.19 µM (active)
COc1ccccc1C(C)NS(=O)(=O)c1cccs1 (stereo unspecified)	1.27	–
N#CC(C#N)=C(N)/C(C#N)=C/c1cc(O)c(O)c(O)c1	–	13.6 µM (active)
CCOc1cc(CNc2ccc(N3CCN(C(C)=O)CC3)cc2)cc(Br)c1OC	–	5.42 µM (active)
Cn1c(CCC(=O)Nc2cc(S(C)(=O)=O)ccc2Cl)nc2cc(S(=O)(=O)N3CCOCC3)ccc21	-11.3	–
Cc1ccc(C(=O)N(Cc2ccc3c(c2)OCO3)Cc2nc3ccccc3c(=O)[nH]2)cc1	9.42	–
O=C(NCc1cccnc1)C(=O)Nc1cc2c3c(c1)CC(=O)N3CCC2	-6.82	–
COc1cccc(CNc2ccc3[nH]c(=O)[nH]c3c2)c1OCc1ccccc1	–	3.98 µM (active)
C/C(CC(=O)Nc1ccc(N(C)C)cc1)=N\NC(=O)c1ccncc1	–	7.2 µM (active)
O=C(OC1CCCCC1=O)c1cc(=O)c2ccccc2o1 (stereo unspecified)	-12.4	–
COc1ccc(-n2c(=O)c3c4c(sc3n3c(=S)[nH]nc23)CCC4)cc1	–	12 µM (active)
O=C(N/N=C/c1ccc(O)c(O)c1)N/N=C/c1ccc(O)c(O)c1	–	1.85 µM (active)
NC(=O)c1ccc(N2CCN(c3ccc(O)cc3)CC2)c([N+](=O)[O-])c1	–	7.83 µM (active)
Cc1ccc(C)c(-n2c3nc(=O)[nH]c(=O)c-3cc3cc([N+](=O)[O-])ccc32)c1	-8.14	–
CN(C(=S)Nc1cccnc1)c1ccc(O)cc1	–	40.6 µM (active)
Cc1ccc(S(=O)(=O)Nc2cc(NC(=O)CN3CCOCC3)ccc2Cl)cc1	-29	–
COc1cc(SC#N)ccc1N=Cc1c(C)[nH]n(-c2cccc3ccccc23)c1=O	16	–
Nc1ccc(-c2nc3c(Cl)cc(N)cc3[nH]2)cc1	–	4.91 µM (active)
COc1cc(/C=N/N(C)c2ccccc2)ccc1O	–	8.84 µM (active)
CC1(c2ccccc2)NC(=O)N(CC(=O)Nc2ccc(S(=O)(=O)Nc3ncccn3)cc2)C1=O (stereo unspecified)	-9.03	–
CC(C)(C)c1nnc(NC(=O)CN2C(=O)C3C4C=CC(C4)C3C2=O)s1 (stereo unspecified)	-37.5	–
